Assay results: PubChem BioAssay (EPA / NIEHS)
Inconclusive results are not listed. Calls of active or inactive are those of the source. How the source made its calls, unless noted: active means hit-call score of the fitted dose curve at least 0.9, where 1 is the maximum; inactive means score below 0.9.

Assays:
[1] = ATG_TAL_CIS: Attagene CIS-FACTORIAL HepG2 Assay for human TAL Basal Promoter (AID 2282966); conditions: HepG2 Attagene cis-factorial TAL promoter reporter; actives raise or lower the signal;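 further: background control endpoint measuring basal TAL promoter reporter mRNA not a specific factor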
Method in brief: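 HepG2 cells transiently transfected with multiplexed cis-promoter reporter units, dosed 24 h. Reporter mRNA quantified by RT-PCR, 6-FAM labelling, HpaI digestion and capillary electrophoresis; TAL basal promoter serves as background control, fitted bidirectionally versus DMSO.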

[2] = ATG_TGFb_CIS: Attagene CIS-FACTORIAL HepG2 Assay for human Transforming Growth Factor (TGF) (AID 2282967); conditions: HepG2 Attagene CIS TGFb reporter, mRNA transcription; actives raise or lower the signal
Method in brief: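 After a 24-hour incubation with compound, transfected HepG2 cells were lysed for RNA; reporter cDNA was amplified, fluorescently end-labeled and separated by CE. DMSO served as baseline for bidirectional fits.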

[3] = ATG_VDRE_CIS: Attagene CIS-FACTORIAL HepG2 Assay for human Vitamin D Receptor Element (VDRE) (AID 2282968); conditions: HepG2 VDRE cis-reporter transcription, actives raise or lower the signal
Method in brief: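 RT-PCR/CE readout of reporter mRNA; HepG2, transient transfection, 24 h dosing; DMSO baseline; bidirectional analysis.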

[4] = biological target: Nuclear receptor subfamily 1 group I member 3 (Homo sapiens) (UniProt Q14994); experiment: ATG_CAR_TRANS: Attagene TRANS-FACTORIAL HepG2 Assay for human Constitutive Androstane Receptor (CAR) (AID 2282969; active means hit-call score of the fitted dose curve at least 0.9, where 1 is the maximum;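 further: activators raise reporter mRNA above DMSO so AC50 marks induction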); conditions: HepG2 Attagene TRANS-FACTORIAL CAR reporter
Chain of Nuclear receptor subfamily 1 group I member 3 (Homo sapiens) (Q14994 whole entry, looked up, the tested form may be a part): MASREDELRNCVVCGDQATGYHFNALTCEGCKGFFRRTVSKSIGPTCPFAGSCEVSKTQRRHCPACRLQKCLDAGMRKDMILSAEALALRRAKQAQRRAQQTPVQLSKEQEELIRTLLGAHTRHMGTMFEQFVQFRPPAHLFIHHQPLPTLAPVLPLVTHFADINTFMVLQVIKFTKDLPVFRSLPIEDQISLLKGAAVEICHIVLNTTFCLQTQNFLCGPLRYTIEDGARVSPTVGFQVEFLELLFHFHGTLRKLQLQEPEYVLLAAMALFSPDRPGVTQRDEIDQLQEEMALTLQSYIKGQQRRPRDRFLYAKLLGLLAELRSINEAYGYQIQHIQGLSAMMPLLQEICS
Method in brief: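 HepG2 cells transiently transfected with multiplexed GAL4-UAS reporter units expressing chimeric NR-Gal4 proteins; compound exposure 24 h. Reporter mRNA measured by RT-PCR, 6-FAM labelling, HpaI digestion and capillary electrophoresis; gain-of-signal fitted against DMSO baseline.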

[5] = biological target: X-box-binding protein 1 (Homo sapiens) (UniProt P17861); experiment: ATG_Xbp1_CIS: Attagene CIS-FACTORIAL HepG2 Assay for human X-box Binding Protein 1 (XBP1) (AID 2282972); conditions: HepG2 XBP1 cis-element reporter, Attagene multiplex; actives raise or lower the signal
Chain of X-box-binding protein 1 (Homo sapiens) (P17861 whole entry, looked up): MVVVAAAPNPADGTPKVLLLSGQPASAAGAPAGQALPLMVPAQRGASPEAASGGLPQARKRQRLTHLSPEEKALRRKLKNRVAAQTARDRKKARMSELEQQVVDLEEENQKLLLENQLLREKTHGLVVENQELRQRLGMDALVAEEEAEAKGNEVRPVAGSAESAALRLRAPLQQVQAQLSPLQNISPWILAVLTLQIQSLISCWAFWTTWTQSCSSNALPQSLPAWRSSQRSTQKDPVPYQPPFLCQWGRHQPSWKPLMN
Method in brief: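 HepG2, transient MRTU transfection (cis-promoter driven), 24 h compound exposure. Total RNA → oligo(dT) RT → PCR → 6-FAM labeling → HpaI cut → CE. Bidirectional fit vs DMSO.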

[6] = biological target: Glucocorticoid receptor (Homo sapiens) (UniProt P04150); experiment: ATG_GR_TRANS: Attagene TRANS-FACTORIAL HepG2 Assay for human Glucocorticoid Receptor (GR) (AID 2282978; active means hit-call score of the fitted dose curve at least 0.9, where 1 is the maximum;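 further: activators score as hits since higher reporter transcript over DMSO is fitted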); conditions: HepG2 Attagene TRANS GR reporter, mRNA transcription
Chain of Glucocorticoid receptor (Homo sapiens) (P04150 whole entry, looked up): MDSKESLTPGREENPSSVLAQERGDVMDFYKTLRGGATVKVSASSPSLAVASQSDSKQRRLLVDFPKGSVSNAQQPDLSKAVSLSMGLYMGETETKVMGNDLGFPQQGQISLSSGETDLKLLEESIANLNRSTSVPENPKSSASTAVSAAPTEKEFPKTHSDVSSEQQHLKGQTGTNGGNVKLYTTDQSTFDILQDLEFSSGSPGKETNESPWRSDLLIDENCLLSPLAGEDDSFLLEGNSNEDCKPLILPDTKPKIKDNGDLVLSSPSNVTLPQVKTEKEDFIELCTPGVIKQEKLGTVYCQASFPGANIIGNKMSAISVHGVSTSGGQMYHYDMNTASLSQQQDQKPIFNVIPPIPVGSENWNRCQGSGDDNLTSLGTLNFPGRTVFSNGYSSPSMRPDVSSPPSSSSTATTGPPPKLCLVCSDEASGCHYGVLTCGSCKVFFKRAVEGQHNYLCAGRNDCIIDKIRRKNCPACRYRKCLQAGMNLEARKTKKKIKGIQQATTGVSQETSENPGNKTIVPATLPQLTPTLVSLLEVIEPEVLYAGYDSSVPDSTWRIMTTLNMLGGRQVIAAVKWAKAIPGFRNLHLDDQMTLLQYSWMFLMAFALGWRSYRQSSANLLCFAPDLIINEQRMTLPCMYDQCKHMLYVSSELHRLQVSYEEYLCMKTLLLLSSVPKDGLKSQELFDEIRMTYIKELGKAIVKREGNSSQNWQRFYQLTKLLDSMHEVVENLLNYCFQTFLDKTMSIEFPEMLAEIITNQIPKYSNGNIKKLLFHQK
Method in brief: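 After 24 h incubation with test chemical, transfected HepG2 cells were lysed for RNA; reporter cDNA was amplified, FAM-labelled, HpaI-digested and sized on a capillary analyser. Signal gain relative to DMSO was scored.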

[7] = biological target: Bile acid receptor (Homo sapiens) (UniProt Q96RI1); experiment: ATG_FXR_TRANS: Attagene TRANS-FACTORIAL HepG2 Assay for Farnesoid X Receptor (FXR) (AID 2282979; active means hit-call score of the fitted dose curve at least 0.9, where 1 is the maximum;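 further: hits raise reporter mRNA above DMSO so AC50 marks FXR activation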); conditions: HepG2 Attagene TRANS FXR-GAL4 reporter transcription
Chain of Bile acid receptor (Homo sapiens) (Q96RI1 whole entry, looked up, the tested form may be a part): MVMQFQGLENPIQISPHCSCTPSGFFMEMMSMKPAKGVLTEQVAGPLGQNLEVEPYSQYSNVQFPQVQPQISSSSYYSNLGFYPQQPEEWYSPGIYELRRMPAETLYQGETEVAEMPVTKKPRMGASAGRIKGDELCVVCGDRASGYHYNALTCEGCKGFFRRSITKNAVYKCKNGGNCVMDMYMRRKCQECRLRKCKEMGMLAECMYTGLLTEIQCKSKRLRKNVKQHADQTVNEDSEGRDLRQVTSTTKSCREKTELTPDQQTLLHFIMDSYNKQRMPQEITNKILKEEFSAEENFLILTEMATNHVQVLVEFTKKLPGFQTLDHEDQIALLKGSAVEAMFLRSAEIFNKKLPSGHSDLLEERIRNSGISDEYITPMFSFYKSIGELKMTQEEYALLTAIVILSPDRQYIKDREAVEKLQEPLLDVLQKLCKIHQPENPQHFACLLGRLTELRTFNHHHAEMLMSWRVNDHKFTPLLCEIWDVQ
Method in brief: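 HepG2 cells were transiently transfected with GAL4-UAS reporters driven by chimeric NR-Gal4 proteins and dosed for 24 h. Reporter mRNA was quantified by RT-PCR, fluorescent labelling, HpaI digestion and capillary electrophoresis, with gain of signal scored versus DMSO.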

[8] = biological target: Oxysterols receptor LXR-alpha (Homo sapiens) (UniProt Q13133); experiment: ATG_LXRa_TRANS: Attagene TRANS-FACTORIAL HepG2 Assay for human Liver X Receptor alpha (LXRa) (AID 2282980; active means hit-call score of the fitted dose curve at least 0.9, where 1 is the maximum); conditions: HepG2 Attagene TRANS reporter, LXRa transactivation
Chain of Oxysterols receptor LXR-alpha (Homo sapiens) (Q13133 whole entry, looked up, the tested form may be a part): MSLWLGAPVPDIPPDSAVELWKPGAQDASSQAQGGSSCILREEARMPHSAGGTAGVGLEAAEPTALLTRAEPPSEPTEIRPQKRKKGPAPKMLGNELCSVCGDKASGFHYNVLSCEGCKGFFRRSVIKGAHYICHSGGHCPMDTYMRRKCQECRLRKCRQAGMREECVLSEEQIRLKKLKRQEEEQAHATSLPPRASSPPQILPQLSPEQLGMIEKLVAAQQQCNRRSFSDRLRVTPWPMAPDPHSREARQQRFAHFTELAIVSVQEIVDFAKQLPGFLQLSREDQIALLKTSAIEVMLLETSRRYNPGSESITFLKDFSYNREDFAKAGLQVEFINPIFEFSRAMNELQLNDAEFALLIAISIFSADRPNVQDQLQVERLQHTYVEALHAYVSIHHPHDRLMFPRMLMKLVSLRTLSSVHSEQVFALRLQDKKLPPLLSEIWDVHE
Method in brief: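 HepG2 cells transiently transfected with GAL4-UAS reporter units for chimeric NR-Gal4 proteins, exposed to chemicals for 24 h. Reporter mRNA quantified by RT-PCR and capillary electrophoresis; gain of signal fitted relative to DMSO.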

[9] = biological target: Oxysterols receptor LXR-beta (Homo sapiens) (UniProt P55055); experiment: ATG_LXRb_TRANS: Attagene TRANS-FACTORIAL HepG2 Assay for human Liver X Receptor beta (LXRb) (AID 2282981; active means hit-call score of the fitted dose curve at least 0.9, where 1 is the maximum); conditions: HepG2 Attagene TRANS GAL4-LXRb reporter, mRNA
Chain of Oxysterols receptor LXR-beta (Homo sapiens) (P55055 whole entry, looked up, the tested form may be a part): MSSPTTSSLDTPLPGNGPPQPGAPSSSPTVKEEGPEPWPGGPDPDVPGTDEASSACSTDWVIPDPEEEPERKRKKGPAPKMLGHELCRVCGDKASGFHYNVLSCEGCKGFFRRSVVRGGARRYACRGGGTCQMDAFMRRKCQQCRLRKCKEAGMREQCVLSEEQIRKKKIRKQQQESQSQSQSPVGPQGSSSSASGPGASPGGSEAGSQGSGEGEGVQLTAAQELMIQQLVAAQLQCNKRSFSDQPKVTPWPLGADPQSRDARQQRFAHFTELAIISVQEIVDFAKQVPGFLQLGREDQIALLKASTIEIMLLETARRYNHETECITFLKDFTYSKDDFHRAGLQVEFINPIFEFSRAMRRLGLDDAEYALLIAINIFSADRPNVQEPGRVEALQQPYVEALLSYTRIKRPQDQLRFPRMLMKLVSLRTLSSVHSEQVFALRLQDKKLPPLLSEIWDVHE
Method in brief: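 In this TRANS format, exogenous chimeric NR-Gal4 protein activity, not endogenous factors, drives reporter expression in transfected human HepG2 cells. Exposure lasted 24 h; reporter mRNA was read by fluorescent capillary electrophoresis.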

[10] = ATG_M_06_TRANS: Attagene TRANS-FACTORIAL HepG2 Assay for M06 Transcription Factor (Internal Marker) (AID 2282983; active means hit-call score of the fitted dose curve at least 0.9, where 1 is the maximum;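 on AC50: potency for rise in reporter mRNA above DMSO baseline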); conditions: HepG2 Attagene TRANS M06 internal marker reporter
Method in brief: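 HepG2 cells transiently transfected with GAL4-UAS multiple reporter units, dosed 24 h. Reporter RNA reverse-transcribed, PCR-amplified, 6-FAM-labeled, HpaI-digested and quantified by capillary electrophoresis; this internal-marker signal fitted upward relative to DMSO.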

[11] = ATG_M_32_TRANS: Attagene TRANS-FACTORIAL HepG2 Assay for M32 Transcription Factor (Internal Marker) (AID 2282984; active means hit-call score of the fitted dose curve at least 0.9, where 1 is the maximum); conditions: HepG2 Attagene TRANS M32 internal marker reporter
Method in brief: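 Human hepatoma HepG2, transient MRTU transfection, 24 h treatment. RNA → RT-PCR → fluorescent primer extension → HpaI digest (2 h, 37 C) → CE. Positive-direction fit vs DMSO.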

[12] = biological target: Nuclear receptor subfamily 4 group A member 2 (Homo sapiens) (UniProt P43354); experiment: ATG_NURR1_TRANS: Attagene TRANS-FACTORIAL HepG2 Assay for human Nuclear Receptor Related Protein 1 (NURR1) (AID 2282985; active means hit-call score of the fitted dose curve at least 0.9, where 1 is the maximum); conditions: HepG2 Attagene TRANS reporter, mRNA readout
Chain of Nuclear receptor subfamily 4 group A member 2 (Homo sapiens) (P43354 whole entry, looked up): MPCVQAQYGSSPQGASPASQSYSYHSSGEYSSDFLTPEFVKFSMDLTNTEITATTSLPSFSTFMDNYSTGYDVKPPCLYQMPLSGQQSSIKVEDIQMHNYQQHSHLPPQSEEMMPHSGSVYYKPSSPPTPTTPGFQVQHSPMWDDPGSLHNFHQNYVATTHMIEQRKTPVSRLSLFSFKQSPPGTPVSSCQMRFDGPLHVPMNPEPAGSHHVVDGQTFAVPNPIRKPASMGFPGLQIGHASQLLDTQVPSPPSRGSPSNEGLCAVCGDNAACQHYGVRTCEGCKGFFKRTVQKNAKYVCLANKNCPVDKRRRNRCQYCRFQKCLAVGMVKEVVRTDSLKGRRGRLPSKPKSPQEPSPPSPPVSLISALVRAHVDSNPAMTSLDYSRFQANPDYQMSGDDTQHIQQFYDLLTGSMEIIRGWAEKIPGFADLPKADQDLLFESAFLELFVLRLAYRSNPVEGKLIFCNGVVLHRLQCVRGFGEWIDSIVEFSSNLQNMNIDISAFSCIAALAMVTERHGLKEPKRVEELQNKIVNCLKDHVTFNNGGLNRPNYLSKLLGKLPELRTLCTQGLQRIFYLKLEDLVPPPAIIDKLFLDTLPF
Method in brief: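 After 24 h chemical dosing, total RNA from transiently transfected HepG2 cells was reverse-transcribed and reporter cDNA PCR-amplified, FAM-labelled and analysed by capillary electrophoresis. Activity fitted in positive direction, DMSO as negative control.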

[13] = biological target: Transcriptional activator Myb (Homo sapiens) (UniProt P10242); experiment: ATG_Myb_CIS: Attagene CIS-FACTORIAL HepG2 Assay for human Myeloblastosis (Myb) Proto-Oncogene Transcription Factor (AID 2282986); conditions: HepG2 Attagene CIS-FACTORIAL Myb reporter transcription; actives raise or lower the signal
Chain of Transcriptional activator Myb (Homo sapiens) (P10242 whole entry, looked up): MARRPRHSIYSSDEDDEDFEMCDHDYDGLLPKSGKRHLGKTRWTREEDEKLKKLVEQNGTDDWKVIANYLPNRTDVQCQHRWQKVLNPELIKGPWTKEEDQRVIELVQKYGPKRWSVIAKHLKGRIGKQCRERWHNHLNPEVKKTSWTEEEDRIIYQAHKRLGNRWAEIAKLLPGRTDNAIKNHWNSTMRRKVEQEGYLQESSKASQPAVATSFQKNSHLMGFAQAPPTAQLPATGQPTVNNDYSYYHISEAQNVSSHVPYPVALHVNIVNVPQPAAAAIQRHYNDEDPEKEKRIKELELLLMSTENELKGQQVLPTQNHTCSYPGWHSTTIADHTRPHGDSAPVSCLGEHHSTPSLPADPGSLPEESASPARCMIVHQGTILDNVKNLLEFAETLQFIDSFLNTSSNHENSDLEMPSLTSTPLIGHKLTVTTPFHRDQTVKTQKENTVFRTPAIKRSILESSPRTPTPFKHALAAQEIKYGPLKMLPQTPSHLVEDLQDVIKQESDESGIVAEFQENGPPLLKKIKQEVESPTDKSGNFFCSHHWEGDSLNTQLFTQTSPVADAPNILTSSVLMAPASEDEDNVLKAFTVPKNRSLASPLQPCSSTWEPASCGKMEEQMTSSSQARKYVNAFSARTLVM
Method in brief: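 After 24 h of compound dosing, total RNA from transfected HepG2 cells is reverse-transcribed and the reporter sequences amplified, labeled and separated by capillary electrophoresis. Values come from bidirectional fitting against DMSO.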

[14] = biological target: Nuclear respiratory factor 1 (Homo sapiens) (UniProt Q16656); experiment: ATG_NRF1_CIS: Attagene CIS-FACTORIAL HepG2 Assay for human Nuclear Respiratory Factor 1 (NRF1) Orphan Gene (AID 2282987); conditions: HepG2 NRF1 cis-element reporter, Attagene multiplex; actives raise or lower the signal
Chain of Nuclear respiratory factor 1 (Homo sapiens) (Q16656 whole entry, looked up): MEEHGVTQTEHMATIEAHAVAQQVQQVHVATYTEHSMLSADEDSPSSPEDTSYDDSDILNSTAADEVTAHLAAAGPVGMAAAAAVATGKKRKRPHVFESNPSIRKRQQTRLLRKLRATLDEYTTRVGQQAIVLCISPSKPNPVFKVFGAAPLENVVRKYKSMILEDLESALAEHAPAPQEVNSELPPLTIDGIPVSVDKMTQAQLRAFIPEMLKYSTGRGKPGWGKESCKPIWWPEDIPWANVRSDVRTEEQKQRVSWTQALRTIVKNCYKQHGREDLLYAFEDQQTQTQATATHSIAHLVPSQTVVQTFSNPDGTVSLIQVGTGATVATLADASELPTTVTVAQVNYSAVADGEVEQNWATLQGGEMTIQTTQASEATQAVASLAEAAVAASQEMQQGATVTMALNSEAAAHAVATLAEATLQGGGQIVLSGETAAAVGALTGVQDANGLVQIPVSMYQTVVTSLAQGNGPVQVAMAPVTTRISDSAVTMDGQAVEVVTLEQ
Method in brief: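 Measured: fluorescent reporter-specific RT-PCR products from transfected HepG2 cells, separated by capillary electrophoresis. Exposure lasted 24 h. Analysis used bidirectional curve fitting with DMSO as negative control.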

[15] = biological target: Hepatocyte nuclear factor 4-alpha (Homo sapiens) (UniProt P41235); experiment: ATG_HNF4a_TRANS: Attagene TRANS-FACTORIAL HepG2 Assay for human Hepatocyte Nuclear Factor 4 alpha (HNF4a) (AID 2282982; active means hit-call score of the fitted dose curve at least 0.9, where 1 is the maximum); conditions: HepG2 HNF4a transactivation reporter, mRNA readout
Chain of Hepatocyte nuclear factor 4-alpha (Homo sapiens) (P41235 whole entry, looked up, the tested form may be a part): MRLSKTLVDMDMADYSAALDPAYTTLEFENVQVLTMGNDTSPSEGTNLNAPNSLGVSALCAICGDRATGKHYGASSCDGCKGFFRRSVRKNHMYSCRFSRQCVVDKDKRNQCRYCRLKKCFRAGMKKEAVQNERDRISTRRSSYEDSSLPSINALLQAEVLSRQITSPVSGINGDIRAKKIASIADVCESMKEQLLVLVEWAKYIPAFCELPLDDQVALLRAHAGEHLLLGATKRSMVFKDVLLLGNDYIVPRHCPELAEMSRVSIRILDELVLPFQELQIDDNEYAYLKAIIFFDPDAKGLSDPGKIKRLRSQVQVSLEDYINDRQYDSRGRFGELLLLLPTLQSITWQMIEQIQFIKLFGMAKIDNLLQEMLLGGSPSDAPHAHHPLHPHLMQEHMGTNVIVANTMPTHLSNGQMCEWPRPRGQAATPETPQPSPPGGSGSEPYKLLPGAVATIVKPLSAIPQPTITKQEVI
Method in brief: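 Cells used were human HepG2, transiently carrying GAL4-UAS reporter units read out against exogenous NR-GAL4 chimeras. Reporter transcript levels after 24 h dosing were quantified by fluorescent RT-PCR and capillary electrophoresis.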

[16] = biological target: Steroid hormone receptor ERR1 (Homo sapiens) (UniProt P11474); experiment: ATG_ERRa_TRANS: Attagene TRANS-FACTORIAL HepG2 Assay for human Estrogen-Related Receptor alpha (ERRa) (AID 2282971; active means hit-call score of the fitted dose curve at least 0.9, where 1 is the maximum); conditions: HepG2 Attagene TRANS reporter, ERRa transactivation
Method in brief: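 HepG2 cells transiently transfected with GAL4-UAS reporter units and chimeric NR-Gal4 constructs; after 24 hour compound incubation, reporter mRNA quantified by RT-PCR, fluorescent labelling and capillary electrophoresis, gain of signal versus DMSO.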

[17] = ATG_M_19_TRANS: Attagene TRANS-FACTORIAL HepG2 Assay for M19 Transcription Factor (Internal Marker) (AID 2282974; active means hit-call score of the fitted dose curve at least 0.9, where 1 is the maximum); conditions: HepG2 Attagene TRANS-FACTORIAL M19 internal marker reporter
Method in brief: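 Transfected HepG2 (GAL4-UAS MRTUs), 24 h compound, TriZol RNA, DNase-treated RT, reporter PCR, FAM label, HpaI digest, CE fluorescence; gain vs DMSO.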

[18] = ATG_GAL4_TRANS: Attagene TRANS-FACTORIAL HepG2 Assay for GAL4 (Internal Marker) (AID 2282976; active means hit-call score of the fitted dose curve at least 0.9, where 1 is the maximum); conditions: HepG2 Attagene TRANS GAL4 internal marker reporter
Method in brief: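 Background-control readout: GAL4-UAS reporter transcript in transiently transfected HepG2 cells after 24 h compound exposure. Measured by RT-PCR, 6-FAM primer extension, HpaI digest and capillary electrophoresis; gain-of-signal fit versus DMSO.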

[19] = biological target: Estrogen receptor (Homo sapiens) (UniProt P03372); experiment: ATG_ERa_TRANS: Attagene TRANS-FACTORIAL HepG2 Assay for human Estrogen Receptor alpha (ERa) (AID 2282970; active means hit-call score of the fitted dose curve at least 0.9, where 1 is the maximum); conditions: HepG2 Attagene TRANS ERa GAL4 reporter, mRNA
Method in brief: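 HepG2 cells transiently transfected with multiplexed GAL4-UAS reporter units read out chimeric NR-Gal4 activity. After 24 h compound exposure, reporter mRNA was quantified by RT-PCR, 6-FAM labeling, HpaI digestion and capillary electrophoresis, relative to DMSO.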

[20] = biological target: Estrogen-related receptor gamma (Homo sapiens) (UniProt P62508); experiment: ATG_ERRg_TRANS: Attagene TRANS-FACTORIAL HepG2 Assay for human Estrogen-Related Receptor gamma (ERRg) (AID 2282977; active means hit-call score of the fitted dose curve at least 0.9, where 1 is the maximum;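 further: hits increase reporter signal over DMSO so potencies reflect activators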); conditions: HepG2 Attagene TRANS reporter, ERRg transactivation
Method in brief: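 Transfect HepG2 with multiple GAL4-UAS reporter transcription units; dose chemicals 24 h; isolate RNA, reverse-transcribe with oligo(dT), PCR-amplify, label with 6-FAM, digest with HpaI; size fragments by capillary electrophoresis. DMSO serves as negative control.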

Structure (SMILES): CC1(C)C2=CCCC(C)(C)[C@]23CC[C@H]1C3
- outcome [1]: inactive
- AC50 [2]: 100 µM (active)
- AC50 [3]: 2 µM (active)
- outcome [4]: inactive
- outcome [5]: inactive
- outcome [6]: inactive
- outcome [7]: inactive
- outcome [8]: inactive
- outcome [9]: inactive
- outcome [10]: inactive
- outcome [11]: inactive
- outcome [12]: inactive
- outcome [13]: inactive
- outcome [14]: inactive

Structure (SMILES): CC(=O)c1c(C)c([N+](=O)[O-])c(C(C)(C)C)c([N+](=O)[O-])c1C
- outcome [1]: inactive
- AC50 [2]: 100 µM (active)
- AC50 [3]: 4.01 µM (active)
- outcome [4]: inactive
- outcome [7]: inactive
- outcome [9]: inactive
- outcome [15]: inactive
- outcome [10]: inactive
- AC50 [12]: 10.2 µM (active)
- outcome [13]: inactive
- outcome [14]: inactive

Structure (SMILES): COCCOCCOCCO
- outcome [1]: inactive
- outcome [2]: inactive
- outcome [3]: inactive
- outcome [16]: inactive
- outcome [5]: inactive
- outcome [17]: inactive
- outcome [18]: inactive
- outcome [6]: inactive
- outcome [9]: inactive
- outcome [15]: inactive
- outcome [11]: inactive
- outcome [12]: inactive
- outcome [13]: inactive
- outcome [14]: inactive

Structure (SMILES): CC(C)OCCO
- outcome [1]: inactive
- outcome [2]: inactive
- outcome [3]: inactive
- outcome [4]: inactive
- outcome [5]: inactive
- outcome [10]: inactive
- outcome [13]: inactive
- outcome [14]: inactive

Structure (SMILES): COC(=O)C=C(C)CCC=C(C)C
- outcome [1]: inactive
- outcome [2]: inactive
- AC50 [3]: 10.5 µM (active)
- outcome [19]: inactive
- outcome [5]: inactive
- outcome [20]: inactive
- outcome [8]: inactive
- outcome [15]: inactive
- outcome [10]: inactive
- outcome [11]: inactive
- outcome [13]: inactive

Structure (SMILES): Nc1c(S(=O)(=O)O)cc(Br)c2c1C(=O)c1ccccc1C2=O
- outcome [1]: inactive
- outcome [2]: inactive
- AC50 [3]: 72.4 µM (active)
- outcome [19]: inactive
- outcome [5]: inactive
- outcome [8]: inactive
- outcome [9]: inactive
- outcome [10]: inactive
- outcome [11]: inactive
- outcome [12]: inactive
- outcome [13]: inactive
- outcome [14]: inactive

Structure (SMILES): CCCCCCCCCCCCCCN(CCO)CCO
- outcome [1]: inactive
- outcome [2]: inactive
- outcome [3]: inactive
- outcome [4]: inactive
- outcome [5]: inactive
- outcome [8]: inactive
- outcome [9]: inactive
- outcome [15]: inactive
- AC50 [10]: 162 µM (active)
- outcome [12]: inactive
- outcome [13]: inactive
- outcome [14]: inactive

Structure (SMILES): O=C(O)CNc1ccccc1
- outcome [1]: inactive
- outcome [2]: inactive
- outcome [3]: inactive
- outcome [4]: inactive
- outcome [20]: inactive
- outcome [6]: inactive
- outcome [7]: inactive
- outcome [9]: inactive
- outcome [10]: inactive
- outcome [13]: inactive
- outcome [14]: inactive

Structure (SMILES): OCCCCC(O)CO (stereo not drawn)
- outcome [1]: inactive
- outcome [2]: inactive
- outcome [3]: inactive
- outcome [16]: inactive
- outcome [5]: inactive
- outcome [17]: inactive
- outcome [18]: inactive
- outcome [10]: inactive
- outcome [13]: inactive
- outcome [14]: inactive

Structure (SMILES): COc1cccc(OC)c1O
- outcome [1]: inactive
- outcome [2]: inactive
- outcome [3]: inactive
- outcome [4]: inactive
- outcome [5]: inactive
- outcome [8]: inactive
- outcome [10]: inactive
- outcome [12]: inactive
- outcome [13]: inactive
- outcome [14]: inactive
